Source: PubChem BioAssay (National Center for Advancing Translational Sciences (NCATS))
Pf growth 96h = Primary qHTS for delayed death inhibitors of the malarial parasite plastid, 96 hour incubation. 6.9% of 320,000 active. P. falciparum luciferase reporter growth, 96 h. Potency, µM (highest dose often 28.7 µM), for inactives: at the highest dose activity change, negative = inhibition, actives largely listed as inhibitors; further: potency means the concentration at half of the fitted maximal effect
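P. falciparum expressing integrated firefly luciferase, in erythrocytes at 2% hematocrit, 0.05% parasitemia, incubated with compounds 96 h at 37 C, 5% CO2. Growth inhibition read as loss of luminescence; two-generation exposure targets delayed-death apicoplast inhibitors.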
HCMV antiviral = qHTS Assay for inhibitors of the human cytomegalovirus (HCMV) | 4.5% of 410,000 active | HFF cells, HCMV-luciferase reporter, 72 h; stronger effect = lower value | activity change, negative = inhibition, % at 57.5 µM | AID 1259415, 2018; in the data active means activity change below about -60%; inconclusive means no clear call, values can overlap the other calls; inactive means above about -39%
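Inhibition of viral replication was scored as loss of reporter luminescence in HFFs infected with HCMV-luciferase (MOI 1 PFU/cell) for 72 h; compounds tested at 2 doses, normalized to buffer and Salinomycin controls.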
HCV inh = qHTS Assay for Inhibitors of Hepatitis C Virus (HCV); Huh7.5.1 HCVcc-Cre infection, luciferase reporter, 44 h; 3.4% of 340,000 active; Potency, µM (series often up to 41.8 µM), inactives show at the highest dose activity change, negative = inhibition, usual class: inhibitors; further: potency means the concentration at half of the fitted maximal effect
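Infectious HCVcc-Cre (~0.5 moi) was added to cells just after compound, with cells seeded 4 h earlier at 1,000 per well. Luciferase activity after 44 h culture reported infection; substrate was incubated 15 min at room temperature before reading.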
Pf growth 48h = Primary qHTS for delayed death inhibitors of the malarial parasite plastid, 48 hour incubation | P. falciparum luciferase growth in erythrocytes, 48 h | Potency, µM (titrated, usually from 28.7 µM), inactives show at the highest dose activity change, negative = inhibition, most hits filed as inhibitors | 5.9% of 310,000 active; further: potency means the concentration at half of the fitted maximal effect
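Read-out is firefly luciferase luminescence from an integrated reporter in P. falciparum, so falling signal marks reduced parasite growth. Infected erythrocytes were at 2% hematocrit and 0.1% parasitemia (final) in Albumax-supplemented RPMI 1640.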
Numbers without * were called inactive; ? = inconclusive; . = no result given. Hits are enriched below; roughly 13% of the tested compounds scored in any of these assays. Unless noted, the call rests on the fitted dose curve; in most records, active means well fitted inhibition curve with a large enough effect; inconclusive means small, poorly fitted or top-dose-only effect, or another doubt; inactive means no such curve, though single readings can be large or run the other way. On the % scale 0 is the no-effect control and ±100 the full control effect.

SMILES | Pf growth 96h | HCMV antiviral | HCV inh | Pf growth 48h
Cc1ccc(C23CC4CC(CC(NC(=O)N5CCN(C)CC5)(C4)C2)C3)cc1 | . | -6 | 13µM* | -27%
Cc1cccc(C)c1NC(=O)NNC(=O)c1cc(C(C)(C)C)nn1Cc1ccccc1 | ? | 10 | 5% | ?
Cc1ccc(NC(=O)CCn2c(=O)c3cccn3c3ccccc32)c(C)c1 | 13µM* | ? | ? | ?
Cc1ccc(SC(C)C(=O)Nc2ccccc2C(=O)N2CCOCC2)cc1 (stereo unspecified) | . | 10 | -12% | 12%
Cc1ccc(NC(=O)C2CCCN2C(=O)OCc2ccccc2)c(C)c1 (stereo unspecified) | -1% | 32 | 4% | 0%
Cc1[nH]c2ccc(OC(F)(F)F)cc2c1CCNCc1cccc([N+](=O)[O-])c1 | 156% | ? | ? | 1.5µM*
S=C(NCC1CCCO1)N1CCN(c2nc(-c3ccc(Cl)cc3)cs2)CC1 (stereo unspecified) | 16% | -63* | ? | ?
COc1ccc(N2CC(O)=C(c3nc(C)cs3)C2=N)cc1 | -4% | 30 | -34% | .
CCn1cc(SCC(=O)NCc2ccc3c(c2)OCO3)c2ccccc21 | -23% | 26 | 10µM* | ?
CC(C)(C)OC(=O)CC[C@@H](C(=O)N1CCN(C(=O)OC(C)(C)C)CC1)n1cc(C(Cc2ccc(O)cc2)NC(=O)OC(C)(C)C)nn1 (stereo partly specified) | 4.7µM* | 1 | ? | ?
CCOC(=O)Cc1csc(NC(=O)/C=C/c2cccc(Br)c2)n1 | -24% | -39 | 11µM* | 9.3µM*
O=C(Nc1ccc([N+](=O)[O-])cc1)c1cncc(Br)c1 | -8% | -85* | -8% | ?
COC(=O)C(=Cc1ccccc1[N+](=O)[O-])C(=O)OC | 9.3µM* | -96* | ? | ?
N#Cc1sc2nc(N3CCCCC3)c3c(c2c1N)CCCC3 | ? | ? | ? | 5.2µM*
O=C(c1ccc(Cl)cc1)C1CCCN(Cc2cccc3cccnc23)C1 (stereo unspecified) | -5% | -7 | ? | 9.3µM*
CCS(=O)(=O)N1CCc2cc(C(=O)Nc3cccc(C)c3C)ccc21 | . | 23 | . | .
Cc1ccn2c(=O)nc(SCC(=O)N3N=C(c4cccs4)CC3c3ccc(F)cc3)nc2c1 (stereo unspecified) | 4.7µM* | 1 | ? | ?
Cc1oc2ncnc(N3CCOCC3)c2c1C(=O)Nc1ccc(Br)cc1F | . | 7 | . | .
CCc1c(C)sc(NC(=O)c2cccs2)c1C(=O)OC(C)C | 13% | ? | ? | 16%
CC(C)CN=C(NS(=O)(=O)c1ccccc1)C(Cl)(Cl)Cl | 10µM* | -100* | 5µM* | 2.6µM*
CNC(=S)N/N=C/c1cc(Br)c(OCc2ccncc2)c(OC)c1 | ? | 22 | -13% | ?
CCOC(C[n+]1c(-c2ccccc2)cc(C)cc1-c1ccccc1)OCC | 1.5µM* | -36 | -59% | 1.5µM*
O=C(CCS(=O)(=O)c1cc(Br)cc2c1N(C(=O)C1CC1)CC2)N1CCN(c2ccccc2)CC1 | . | 12 | . | .
COc1ccc(-c2cc(C(=O)N3CCOCC3)no2)cc1OC | 1.3µM* | 36 | 18% | 88%
CCCc1nnc(N2C(=O)c3oc4ccc(F)cc4c(=O)c3C2c2ccc(C(=O)OC)cc2)s1 (stereo unspecified) | . | -17 | . | .
SMILES | Pf growth 96h | HCMV antiviral | HCV inh | Pf growth 48h
c1ccc(-c2ccc(C3=Nn4c(nnc4-c4cc(-c5ccccc5)n[nH]4)SC3)cc2)cc1 | 12µM* | 20 | ? | ?
COc1ccc(CN2CC(=O)N3[C@H]4c5ccccc5OC[C@@H]4[C@H](c4ccccc4)[C@]3(C)C2=O)cc1 | ? | -22 | ? | 9.3µM*
Cc1csc(NC(=O)c2ccccc2)n1 | ? | 103 | -12% | 216%
COc1ccc(OC)c(/C(C)=N/Nc2ccc(C(=O)O)cc2)c1 | 77% | -96* | 24% | 139%
COc1ccc(C2C(=O)N(C3CCCCCC3)CC(=O)N2CCc2ccccc2)cc1 (stereo unspecified) | . | -19 | . | .
Cc1cccc(-c2nc(C)c(CCNC(=O)C(=O)Nc3ccccc3C#N)s2)c1 | . | 7 | . | .
C=CCOC(=O)C1=C[C@@H](c2ccc(Br)cc2)[C@H](CCCO)[C@@H](OCC)O1 | 9.3µM* | -4 | -7% | ?
COc1cccc(CSc2nc3n(n2)C(c2cccc(F)c2)C(C(=O)Nc2ccccc2C)=C(C)N3)c1 (stereo unspecified) | . | 6 | . | .
Cc1cc(C(=O)N/N=C/c2c(C)nn(-c3ccccc3)c2C)n[nH]1 | ? | 13 | -10% | -11%
COc1ccc(C2CC(C(F)(F)F)n3nc(C(=O)NCc4cn(C)nc4C)c(Cl)c3N2)cc1 (stereo unspecified) | ? | -72* | ? | -10%
CCCCCCCNC(=O)C1(CC2CC(c3cccc(Br)c3)=NO2)CCN(C(=O)c2ccccc2)CC1 (stereo unspecified) | ? | 65 | -5% | 13µM*
c1ccc(Nc2nc(NCC3CCCO3)c3ccccc3n2)cc1 (stereo unspecified) | 9% | ? | 7.1µM* | ?
Cc1ccc(NC(=O)Cn2c(=O)c3cccn3c3ccccc32)c(C)c1 | ? | 7 | -1% | ?
CNC(=S)N1CCN(c2nc(-c3ccc(F)cc3)cs2)CC1 | 17% | ? | ? | 6%
CN(C)c1ccc(C(CNS(=O)(=O)c2ccc3ccccc3c2)c2c[nH]c3ccccc23)cc1 (stereo unspecified) | 26% | 69 | 5% | 7%
COc1ccc(CNC(C)CCc2ccccc2)cc1 (stereo unspecified) | -27% | 0 | 1% | -36%
N#Cc1ccc(-c2cccs2)nc1SCC(=O)Nc1cccc(C(F)(F)F)c1 | . | -31 | . | .
Cc1c(C)c(C)c(S(=O)(=O)NCCC(=O)N2CCN(Cc3ccc(C#N)cc3)CC2)c(C)c1C | 20% | -27 | 13µM* | -1%
CCc1ccc(CNc2ncc(-c3cccc(OC)c3)n2C)cc1 | . | -36 | . | .
O=C(Cn1c(=O)c(C(F)(F)F)nc2ccccc21)Nc1cccc(Br)c1 | . | -18 | . | .
COCCCNc1ncnc2ccc(C)cc12 | ? | -63* | ? | 48%
CCNC(=O)N[C@H]1CC[C@@]23CCCN2C(=O)CCC[C@H]3C1Cc1ccccc1 (stereo partly specified) | . | -6 | . | .
Cc1cc(C)cc(NC(=S)/N=C(\N)Nc2nc(C)c3ccccc3n2)c1 | 13µM* | -79* | ? | ?
CCOC(=O)C1=C(O)CSC1=Nc1ccccc1 | 14% | -34 | 17% | 31%
